Data: PubChem BioAssay (NCI)
This is part of a sample that, as a whole, favours compounds with a hit. Of some 83,000 tested, about 20% had one in any assay.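 Method: cells in 96-well plates; compound added at one concentration; 48 h incubation; percent growth measured; values under 10 scored active.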 A number with no mark means an inactive call. Active and inactive are the calls of the source.

Tests used:
Assay in all cases: NCI-60 one-dose screen, 48 h (100 = growth as untreated, 0 = no growth, -100 = all killed)
Settings in all cases: 10 µM unless noted
[1] = test system: NCI-H23 lung
[2] = test system: NCI-H226 lung
[3] = test system: NCI-H322M lung
[4] = test system: HOP-62 NSCLC
[5] = test system: NCI-H460 lung
[6] = test system: HOP-92 NSCLC
[7] = test system: NCI-H522 lung
[8] = test system: A549/ATCC NSCLC
[9] = test system: 786-0 renal
[10] = test system: COLO 205 colon

Row | SMILES | growth [1] | growth [2] | growth [3] | growth [4] | growth [5] | growth [6] | growth [7] | growth [8] | growth [9] | growth [10]
1 | N#C/C(=C1C=C/C(=N/O)C(Cl)=C/1)c1ccc(Cl)cc1 | 104% | 71.5% | 118% | 45.7% | 78.3% | 70.5% | 67.7% | 88.8% | 63.5% | 99.8%
2 | COc1ccc(-c2cn(-c3cccc(C(=O)/C=C/c4cc(OC)c(OC)c(OC)c4)c3)c(=O)[nH]2)cc1OC | 93.9% | 87.9% | 95.5% | 93% | 91% | 61.2% | 74.4% | 89.5% | 80.2% | 90.9%
3 | Cc1ccc(S(=O)(=O)n2cc(C(=O)C(=O)N3CCOCC3)c3ccccc32)cc1 | 79.4% | 82.4% | 99.2% | 84.7% | 113% | 26.6% | 75.2% | 114% | 92.4% | 112%
4 | Cc1ccc(S(=O)(=O)NCCNc2nccc(-c3c(-c4cccc(N)c4)nc4sccn34)n2)cc1 | 91.7% | 79.6% | 108% | 105% | 94.7% | 94% | 83.5% | 87.4% | 96.3% | 105%
5 | CCN(CC)CCOc1ccc(/C(=C(/C)c2ccccc2)c2ccc(OC(C)=O)cc2)cc1 | 95.7% | 105% | 100% | 106% | 107% | 81% | 102% | 117% | 98.6% | 113%
6 | Cc1nn(-c2ccc([N+](=O)[O-])cc2)c2ncnc(NCCc3ccccc3)c12 | 95.9% | 97.8% | 116% | 102% | 91.6% | 91.3% | 107% | 99.8% | 105% | 104%
7 | COc1ccc(-n2c(=O)sc3c(Cl)nc(C)nc32)c(OC)c1 | 79.8% | 99.4% | 96.5% | 86.1% | 57.4% | 76.9% | 78.5% | 98.7% | 99.2% | 99.4%
8 | Nc1ccc(C(=O)CSc2nc3ccccc3[nH]2)cc1 | 98.4% | 108% | 108% | 111% | 106% | 116% | 101% | 99.8% | 93.5% | 120%
9 | Brc1ccc(-c2[nH]ncc2-c2c[nH]c3ccccc23)cc1 | 92.5% | 92.8% | 99.7% | 111% | 98.1% | 63.2% | 107% | 93.6% | 102% | 109%
10 | CN(CCCCCl)P(=O)(OCc1ccc([N+](=O)[O-])o1)C(F)(F)C[C@H](NC(=O)CNC(=O)c1ccc(N=[N+]=[N-])cc1)C(=O)NCCc1ccc(O)cc1 (stereo not given in full) | 99.4% | 105% | 93.8% | 118% | 105% | 108% | -66.9% (active) | 99% | 109% | 36.9%
11 | COc1cc(-c2nn(-c3cccc(NC(=O)Nc4cc(C(F)(F)F)cc(C(F)(F)F)c4)c3)cc2-c2ccncc2)ccc1Cl | -3.3% (active) | 8.68% (active) | 26.1% | -77.6% (active) | -49.7% (active) | -50.2% (active) | -34.4% (active) | -23.8% (active) | -71.1% (active) | -98.7% (active)
12 | O=C(/C=C/c1ccccc1)c1cccc(O)c1 | 96.7% | 109% | 113% | 103% | 110% | 82.8% | 116% | 86% | 94.2% | 107%
13 | Cc1cc(N/N=C/c2nc(-c3ccccc3)oc2C)c2cc(Br)ccc2n1 | 88.6% | 88.3% | 94.3% | 87.5% | 73.6% | 71.9% | 80.6% | 87% | 86.7% | 85.6%
14 | COc1ccc(-c2c(N)n[nH]c2-c2cc(OC)c(OC)c(OC)c2)cc1 | 36.9% | 82.7% | 43.9% | 41.1% | 6.89% (active) | 70.1% | -21.3% (active) | 25.9% | 33.7% | 4.54% (active)
15 | COc1ccc(-c2c(N)n[nH]c2-c2cc3c(c(OC)c2OC)OCO3)cc1 | 96.8% | 99.9% | 100% | 101% | 105% | 87.2% | 81.5% | 97.1% | 105% | 101%
16 | COc1ccc(/C(C#N)=C/c2cc(OC)c(OC)c(OC)c2)cc1 | 62.3% | 70.6% | 59.7% | 46.7% | 16.9% | 31.6% | 15.8% | 32.5% | 51.2% | 24.3%
17 | CN1CCN(Cc2ccc(NC(=O)c3nc4ccc5[nH]ncc5c4c4c3CCC4)cc2C(F)(F)F)CC1 | 19.2% | 73.9% | -50.9% (active) | -78.7% (active) | -84.2% (active) | 65.5% | -71.1% (active) | -71.6% (active) | -96.5% (active) | -43% (active)
18 | COc1ccc2c(c1)[nH]c(=O)c1c3cccc(F)c3cn21 | 46.8% | 45.3% | 52.4% | 53.1% | 7.94% (active) | 69.4% | -4.04% (active) | 12.1% | 44.3% | -20.8% (active)
19 | CC(C)CSc1nc(NN)c(C#N)c(-c2ccccc2)n1 | 99.7% | 89.1% | 89.5% | 94.1% | 97.4% | 108% | 88.2% | 105% | 98.4% | 111%
20 | Cc1ccc(S(=O)(=O)/C(=C\c2ccc(Cl)cc2)C(=O)c2ccccc2)cc1 | 102% | 97.9% | 101% | 104% | 106% | 94.6% | 96.3% | 106% | 103% | 102%
21 | O=C1Nc2ccc3c(c2/C1=C\c1cc2c(cc1Br)OCO2)OCO3 | 19.5% | 13.4% | 1.4% (active) | -21.3% (active) | -31.2% (active) | -5.47% (active) | 16.4% | 27.9% | 10.7% | -37.1% (active)
22 | CCOC(=O)c1cn2c3c(cc(C)cc3c1=O)C(=O)/C(=C/c1ccccc1)C2 | 108% | 94% | 96.9% | 79.2% | 104% | 57.1% | 75.8% | 89.1% | 82.7% | 93.4%
23 | COC(=O)c1nc(-c2ccccc2)oc1S(=O)(=O)N1CCN(c2cccc(Cl)c2)CC1 | 97.4% | 93.9% | 86.7% | 83% | 82.2% | 48.2% | 53.9% | 88.7% | 57% | 82.5%
24 | COc1ccc(-c2ccc(-c3ccc(-c4ccc(C(=N)N)cc4)s3)s2)cc1OC | 88.7% | 96.7% | 111% | 86% | 97.7% | 33.1% | 99.9% | 43.1% | 93% | -14.7% (active)
25 | CCCOC(=O)n1cccc1 | 99% | 104% | 135% | 94.3% | 110% | 97% | 112% | 96.8% | 98.5% | 107%
26 | O=C(Nc1cccc(-n2cc(-c3ccncc3)c(-c3ccc(Cl)c(O)c3)n2)c1)Nc1ccc(Cl)c(C(F)(F)F)c1 | -25.8% (active) | 3.43% (active) | 24.7% | -17% (active) | -43.7% (active) | -30.7% (active) | -30% (active) | -21.3% (active) | 4.7% (active) | -60.2% (active)
27 | C1=Cc2ccccc2N(c2nnc(-c3ccccc3)o2)c2ccccc21 | 103% | 81.7% | 92.2% | 99.5% | 49.8% | 84.7% | 92.8% | 92.6% | 100% | 91.3%
